Test results: PubChem BioAssay AID565 (University of Pittsburgh Molecular Library Screening Center, 2006)
The whole screen tested about 65,000 compounds, of which about 1,200 (1.8%) were called active. The sample as a whole holds a higher share of actives than the screen did. A number with no mark means an inactive call. Cut-off read from the data, not from the text of the source: active = inhibition above about 50%; inactive = the rest.

Target: Gag-Pol polyprotein (Human immunodeficiency virus type 1 group M subtype B (isolate HXB2)) (UniProt P04585)
Test: HIV-1 RT RNase H inhibitors, primary screen, biochemical, fluorescence (AID 565)
Details: RT-RNase H RNA/DNA duplex cleavage, at 10 µM, active compounds read high

SMILES | inhibition
CCCCCCn1c(SCC(=O)c2ccccc2)nc2c1c(=O)[nH]c(=O)n2C | 54.7% (active)
COC(=O)C1=C(C)OC(N)=C(C#N)C1c1cc(OC)ccc1OC (stereo not given) | -6.95%
CCCCCOC(=O)NCCOC(=O)Nc1ccc(C(=O)OCC)cc1 | -14%
O=C(c1ccccc1-c1ccccc1)N1CCOCC1 | 4.44%
CCN1CCc2c(C#N)c(NCc3ccccc3)nc(NCCO)c2C1 | 10.1%
COc1ccc(CCNc2ncnc3nc[nH]c23)cc1OC | -5.66%
CCC(CC)C(=O)Nc1cc(C(=O)OC)cc(C(=O)OC)c1 | -9.62%
Cc1ccnc(N2CCC(C(=O)NC3CCCCCC3)CC2)n1 | -5.09%
Cc1csc(NC(=O)NC2(C(F)(F)F)Oc3ccccc3O2)n1 | 74.1% (active)
CN1CCc2c(sc3c2c(NCc2ccco2)nc2nnnn23)C1 | 1.26%
COCCNC(=S)c1ccc(OC)cc1 | 88.3% (active)
COc1cccc(-n2c(SCC(=O)NC3CCCCC3)nc3n[nH]c(C)c3c2=N)c1 | -20%
CCC1(C)N(O)C(C)(C)C(c2ccc(OC)cc2)=[N+]1[O-] (stereo not given) | -6.14%
c1ccc(-n2ncc3c2ncn2c(CSc4nc5ccccc5s4)nnc32)cc1 | 63.5% (active)
O=S(=O)(c1ccc2ccccc2c1)N1CCN(S(=O)(=O)N2CCOCC2)CC1 | -6.43%
CC(=O)Nc1cccc2c1[n+]([O-])c(C)c(C)[n+]2[O-] | -5.6%
Cc1ccc(C(=O)CSc2nnc(Cn3nnc4ccccc43)n2C)cc1 | -1.04%
Cn1c(CC(=O)Nc2ccccc2)nnc1SCC(=O)c1ccccc1 | 50.1% (active)
COCCNC(=O)COc1ccc(C)c(C)c1 | -5.41%
N#Cc1c(NC(=O)CCCN2C(=O)c3ccccc3C2=O)oc(-c2ccccc2)c1-c1ccccc1 | 19%
C=C(C)Cn1c(N2CCN(CC)CC2)nc2c1c(=O)[nH]c(=O)n2C | 10.6%
CCC(=O)Nc1cccc(NC(=O)CSc2nnc(-c3ccc(NS(C)(=O)=O)cc3)n2C)c1 | -1.65%
CCCOC(=O)CC1C(=O)NCCN1Cc1ccc(F)cc1 (stereo not given) | 15.5%
CCCCCn1c(SCCC(C)C)nc2c1c(=O)[nH]c(=O)n2C | 54.8% (active)

SMILES | inhibition
CCOc1cc(S(=O)(=O)NCc2ccc3c(c2)OCO3)ccc1F | -4.32%
CC(=O)c1c(N2CCOCC2)nc(=S)n(-c2cc(C)ccc2C)c1C | -1.2%
O=C(CSc1nnc(Cn2cnc3ccccc32)o1)c1ccccc1 | -18.7%
CCOC(=O)c1c(NC(=O)CSc2nnc(C)c(=O)[nH]2)sc2c1CCC2 | 2.54%
CCOc1ccc(Cn2c(SCCCCC#N)nc3c2c(=O)n(C)c(=O)n3C)cc1OCC | 29.2%
COc1ccc(N(Cc2cc3cc(OC)ccc3[nH]c2=O)S(C)(=O)=O)cc1 | -0.75%
N#Cc1nc(-c2ccc(OCc3ccccc3)cc2)oc1NCCCN1CCOCC1 | -42.2%
CCc1c(C)[nH]c(=S)c(C#N)c1C | 84.3% (active)
O=C(Nc1nc(-c2ccncc2)cs1)C1COc2ccccc2O1 (stereo not given) | 83.8% (active)
CCOC(=O)c1sc(=S)n2c1[nH]c(=O)c1ccc(C(=O)OC)cc12 | 93.6% (active)
O=C(O)C1CCCN(S(=O)(=O)c2cccc3cccnc23)C1 (stereo not given) | -3.84%
C/C(=C\C(=O)c1ccc(Br)cc1)N1CCCCC1 | -18.6%
Cc1cc(C(F)(F)F)nn1-c1nc(-c2ccco2)cc(C(F)(F)F)n1 | 94.4% (active)
c1ccc(-c2nnc3n2NC(c2ccc4c(c2)OCO4)S3)cc1 (stereo not given) | 67.9% (active)
CCOc1ncccc1C(=O)OCc1cn2cc(Cl)ccc2n1 | -19.9%
CCOC(=O)c1c(NC(=O)CSc2nnc(Cc3csc(N)n3)n2C)sc(C)c1C | -19.7%
COc1ccccc1NC(=O)CN1CCN(S(=O)(=O)c2ccc(Br)cc2)CC1 | -1.95%
CCOc1ccc(N(CC(=O)OC)S(=O)(=O)c2c(C)noc2C)cc1 | -2.65%
COc1ccc(NC(=O)c2ccc(OC)cc2)cc1 | 2.87%
CCOc1cc(C(=S)N2CCOCC2)ccc1O | 91.2% (active)
O=C(COc1ccc(S(=O)(=O)NCCc2ccccc2)cc1)N1CCCC1 | -8.41%
O=C1c2cccnc2C(=O)N1Cc1cccs1 | -2.26%
c1ccc(CCn2nnnc2CN2CCN(C3CCCC3)CC2)cc1 | -0.5%
Cc1csc(NC(=O)CN2CCCCCC2)n1 | 7.02%

SMILES | inhibition
CCCCOC(=O)CNc1nnc(SCC(=O)OCC)[nH]c1=O | 55.9% (active)
CCOC(=O)Cn1c(SC)nc2sc3c(c2c1=O)CC(C)(C)OC3 | -12.4%
Cc1cccc(-n2c(N)c(C(=O)N3CCN(C)CC3)sc2=S)c1 | 90.6% (active)
Cn1nnc(NC(=O)CSc2ncn[nH]2)n1 | -0.52%
Cc1ccc(Cn2nnc3c(=O)n(CC(=O)N4CCCCC4)cnc32)cc1 | -6.24%
CCC(=NC1CC(C)(C)NC(C)(C)C1)C1=C(O)CC(C)(C)CC1=O | -6.23%
FC(F)(F)c1cc(-c2ccco2)nc(N2CCOCC2)n1 | -9.98%
CC(=O)N1CCN(c2ccc(NCc3ccc(C(C)C)cc3)cc2)CC1 | -16.6%
CCCOC(=O)Nc1ccccc1C(N)=O | -29.1%
c1coc(-c2nc3nc4ccccc4n3nc2-c2ccco2)c1 | -3.81%
CCCSc1nc2c(c(=O)[nH]c(=O)n2C)n1CCc1ccccc1 | -11.9%
COc1ccccc1NC(=O)CSc1nc2sc(C)c(C)c2c(=O)n1Cc1ccco1 | 9.92%
CCc1nc(Nc2ccc3nccnc3c2)c2oc3ccccc3c2n1 | -0.27%
CC(=O)Nc1ccc(S(=O)(=O)N2CCN(CCCOc3cc(C)ccc3C)CC2)cc1 | -8.05%
CCC(=O)Nc1sc(C(=O)N2CCCCC2)c(C)c1C#N | 0.57%
CC(=O)Oc1ccc(C)cc1N1C(=O)c2ccc(C(=O)O)cc2C1=O | -4.48%
CCOC(=O)N1CCN(CC(=O)n2c(C)c(C)c3ccccc32)CC1 | -3.69%
CCSc1nc(=S)n(CC)c(C)c1C(C)=O | -6.33%
CN(C)Cc1c(O)ccc2occ(C(O)c3ccccc3)c12 (stereo not given) | 2.07%
CCOC(=O)c1nc(N)sc1C(=O)OCC | -13.4%
COc1nc(OC)nc(N(C)CCO)n1 | -8.92%
CCn1c(=O)cc(O)c2ccccc21 | -0.16%
Cc1cc(C)c2c(n1)nn1c(N3CCN(c4cccc(Cl)c4)CC3)cc(C)nc21 | 29.6%
COc1ccc(-c2nc(CS(=O)CC(=O)NCc3ccccn3)c(C)o2)cc1 (stereo not given) | 2.69%

SMILES | inhibition
COc1ccc(C(=O)Nc2c(N)nc(SCC(=O)N3CCC(C)CC3)[nH]c2=O)cc1OC | -4.95%
Cc1cccc(C(=O)Nc2ccc(CC(=O)O)cc2)c1 | -3.58%
Cn1c(=O)[nH]c(=O)c2c1nc(N1CCCCCC1)n2CC(=O)c1ccccc1 | 1.85%
Nc1ccc(-c2nnc(-c3ccc(-c4ccccc4)cc3)o2)cc1 | 80.5% (active)
CCOC(=O)N1CCN(C(=O)c2cc3c(-c4ccc(Cl)cc4)nn(C)c3s2)CC1 | -13.4%
CCOC(=O)c1sc(NC(=O)c2cc(S(=O)(=O)N3CCOCC3)ccc2C)nc1C | 3.07%
N#CC(=C1SC=CS1)c1nc(-c2ccccc2)cs1 | 55.1% (active)
O=c1cc(O)nc(SCc2ccccc2Cl)[nH]1 | -21.4%
CCOc1ccc(NC(=O)N2CCN(CC)CC2)cc1 | -4.55%
CCn1cc(NC(=O)Nc2ccc(OC)c(OC)c2)c(C(N)=O)n1 | 9.07%
CCOC(=O)c1ccccc1NC(=O)CC1Nc2ccccc2NC1=O (stereo not given) | 71.6% (active)
COc1ccc(-c2n[nH]c(C)c2-c2ccc(OC)c(OC)c2)c(O)c1 | 3.91%
CCOc1cccc(-c2nnc3sc(COc4ccc(OC)cc4)nn23)c1 | 1.27%
Cc1nn(-c2ccccc2)c(C)c1C(=O)OCC(=O)NC(=O)NC1CCCCC1 | 7.28%
Cc1noc(C)c1CSc1nc2cc(S(=O)(=O)N3CCOCC3)ccc2o1 | 86.2% (active)
CN(C(=O)CSc1nnnn1-c1ccccc1)C1CCCCC1 | -7.53%
CC(C)CCNC(=O)C1CCCN(S(=O)(=O)c2ccc(F)cc2)C1 (stereo not given) | -4.63%
NC(=O)C1CCN(C2OC(=O)c3ccccc32)CC1 (stereo not given) | 2.61%
O=P(O)(CN1CCCCC1)CN1CCCCC1 | -5.45%
COc1ccc(N2CCN(C(=O)CSc3ncnc4c3cnn4-c3ccc(OC)cc3)CC2)cc1 | 54.2% (active)
CSCCC(Nc1nc2ccccc2s1)C(=O)O (stereo not given) | -3.78%
Cc1nc(C)c(C(=O)Nc2ccc(C)c(F)c2)o1 | 31.9%
COc1ccc(OCC(=O)N2CCOCC2)cc1 | -8.89%
